Laboratory results published in the supplement of paper PMC10849652.
The full data set covers some 8,800 targets. This sample favours those with a hit. About 0.5% of all pairs of compound and target were hits.

Experiments:
Test in all cases: log2 fold change, soluble protein after heating vs DMSO (PISA); higher = thermal stabilisation; K562 lysate, 10 uM; active = over 0.2 and 3.5 SD of the protein, either way, in both replicates (recomputed)
ibrutinib = compound: C=CC(=O)N1CCC[C@@H](n2nc(-c3ccc(Oc4ccccc4)cc3)c3c(N)ncnc32)C1 [ibrutinib]
How it was run: (§1)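 The values are log-two fold changes in thermal stability compared with solvent controls and come from duplicates. They were obtained by TMTpro 16plex LC-MS/MS, with channel sums equalised, on the supernatant after 21,000xg for 90 min. That supernatant came from crude K562 extract at 1 mg/mL protein treated with 10 μM compound for 30 min, heated for 3 min across 48°C-58°C, pooled and brought to 0.5% NP-40 at 4°C.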

[1] = compound: CC(=O)c1cnc2ccc(-c3cc(Cl)c(O)c(Cl)c3)nc2c1N[C@H]1CC[C@H](CN(C)C)CC1
How it was run: as §1

ralimetinib = compound: CC(C)(C)Cn1c(N)nc2ccc(-c3[nH]c(C(C)(C)C)nc3-c3ccc(F)cc3)nc21 [ralimetinib]
How it was run: as §1

[2] = compound: CC(C)(O)CC(=O)NCCn1ccc2ncnc(Nc3ccc(Oc4cccc(C(F)(F)F)c4)c(Cl)c3)c21
How it was run: as §1

[3] = compound: CC(C)C1=C2N=C(C=C(N2N=C1)NCC3=CC=CC=C3)NCCCCCCN
How it was run: as §1

[4] = compound: CC1=C(C(CC(=O)N1)C2=CC=C(C=C2)C(F)(F)F)C(=O)NC3=C(C=C4C(=C3)C=NN4)F
How it was run: as §1

[5] = compound: CC1=C(C2=C(C=C1)C(=O)C3=CC=CC=C3N2CCCN)C
How it was run: as §1

[6] = compound: CC1=C(C=C(C=C1)NC(=O)C2=CC(=CC=C2)C(C)(C)C#N)NC3=CC4=C(C=C3)N=CN(C4=O)C
How it was run: as §1

[7] = compound: CC1=C(C=C(C=C1)NC(=O)C2=CC(=CC=C2)N(C)C)NC(=O)C3=CC=C(C=C3)O
How it was run: as §1

[8] = compound: CC1=CC=C(C=C1)SC2=C3C=C(SC3=CN=C2)C(=O)N
How it was run: as §1

Measured: log2 fold change

DPM1 (UniProt O60762)
Chain of UniProt O60762 (O60762 whole entry, looked up): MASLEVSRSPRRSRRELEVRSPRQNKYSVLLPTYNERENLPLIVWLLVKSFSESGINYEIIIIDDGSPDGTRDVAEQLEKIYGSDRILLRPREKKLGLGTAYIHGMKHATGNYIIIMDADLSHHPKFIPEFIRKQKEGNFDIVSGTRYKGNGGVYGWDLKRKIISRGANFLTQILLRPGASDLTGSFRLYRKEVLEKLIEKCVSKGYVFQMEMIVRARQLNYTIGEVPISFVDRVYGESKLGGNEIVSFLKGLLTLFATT
inactive: ibrutinib -0.016 | [1] -0.018 | ralimetinib -0.025 | [2] -0.027 | [3] -0.009 | [4] 0.033 | [5] 0.015 | [6] 0.006 | [7] 0.014 | [8] 0.023

CTPS1 (UniProt P17812)
Chain of UniProt P17812 (P17812 whole entry, looked up): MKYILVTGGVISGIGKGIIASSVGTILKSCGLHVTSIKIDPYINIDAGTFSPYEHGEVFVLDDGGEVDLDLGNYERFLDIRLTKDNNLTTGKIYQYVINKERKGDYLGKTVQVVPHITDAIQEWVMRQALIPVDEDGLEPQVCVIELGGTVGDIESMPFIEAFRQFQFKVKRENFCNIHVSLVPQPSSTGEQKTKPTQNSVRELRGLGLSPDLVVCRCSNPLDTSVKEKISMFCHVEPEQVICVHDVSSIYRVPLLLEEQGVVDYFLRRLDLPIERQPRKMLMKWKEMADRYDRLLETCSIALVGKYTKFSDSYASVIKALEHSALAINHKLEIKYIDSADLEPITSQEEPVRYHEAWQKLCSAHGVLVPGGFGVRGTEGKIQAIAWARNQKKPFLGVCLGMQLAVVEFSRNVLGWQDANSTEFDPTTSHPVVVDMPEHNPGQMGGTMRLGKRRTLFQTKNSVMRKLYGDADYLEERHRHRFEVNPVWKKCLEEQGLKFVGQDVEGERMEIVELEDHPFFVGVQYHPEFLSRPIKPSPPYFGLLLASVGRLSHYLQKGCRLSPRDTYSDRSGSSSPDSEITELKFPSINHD
inactive: ibrutinib -0.045 | [1] 0.01 | ralimetinib -0.017 | [2] -0.015 | [3] -0.022 | [4] -0.012 | [5] 0.024 | [6] 0.004 | [7] 0.017 | [8] 0.02

COG4 (UniProt Q9H9E3)
inactive: ibrutinib 0.014 | [1] 0.005 | ralimetinib -0.007 | [2] -0.042 | [3] -0.029 | [4] 0 | [5] -0.001 | [6] -0.049 | [7] -0.033 | [8] 0

CYP51A1 (UniProt Q16850)
active: ibrutinib 0.601
inactive: [1] -0.025 | ralimetinib -0.025 | [2] 0.101 | [3] 0.038 | [4] -0.017 | [5] -0.031 | [6] -0.093 | [7] 0.014 | [8] -0.099

DERA (UniProt Q9Y315)
Chain of UniProt Q9Y315 (Q9Y315 whole entry, looked up): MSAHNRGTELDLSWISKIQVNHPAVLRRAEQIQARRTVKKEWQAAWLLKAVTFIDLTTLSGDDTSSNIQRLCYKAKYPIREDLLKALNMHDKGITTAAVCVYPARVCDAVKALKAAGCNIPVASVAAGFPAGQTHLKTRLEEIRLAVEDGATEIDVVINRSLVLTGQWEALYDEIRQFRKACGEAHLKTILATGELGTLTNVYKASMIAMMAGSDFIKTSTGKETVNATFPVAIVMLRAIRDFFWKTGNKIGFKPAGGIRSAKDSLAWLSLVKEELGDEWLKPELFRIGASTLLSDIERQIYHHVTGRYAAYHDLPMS
inactive: ibrutinib -0.011 | [1] 0.008 | ralimetinib 0.008 | [2] -0.032 | [3] 0.013 | [4] -0.01 | [5] -0.037 | [6] 0.033 | [7] -0.008 | [8] -0.017

CSK (UniProt P41240)
Chain of UniProt P41240 (P41240 whole entry, looked up): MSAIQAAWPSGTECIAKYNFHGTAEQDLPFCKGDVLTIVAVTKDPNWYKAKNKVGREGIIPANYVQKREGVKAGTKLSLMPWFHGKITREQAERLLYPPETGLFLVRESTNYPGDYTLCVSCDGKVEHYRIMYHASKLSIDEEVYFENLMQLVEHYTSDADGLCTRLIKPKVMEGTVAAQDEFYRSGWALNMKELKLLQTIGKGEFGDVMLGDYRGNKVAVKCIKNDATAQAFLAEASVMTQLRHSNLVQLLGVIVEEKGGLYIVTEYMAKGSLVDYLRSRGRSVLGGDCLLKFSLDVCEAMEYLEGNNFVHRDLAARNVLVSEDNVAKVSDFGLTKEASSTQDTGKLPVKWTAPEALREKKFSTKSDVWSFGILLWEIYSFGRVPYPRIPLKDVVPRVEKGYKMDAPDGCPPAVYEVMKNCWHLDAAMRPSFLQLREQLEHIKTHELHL
active: ibrutinib 0.891 | [6] 0.626
inactive: [1] 0.242 | ralimetinib 0 | [2] 0.181 | [3] 0 | [4] -0.086 | [5] -0.04 | [7] -0.015 | [8] -0.054

CORO1A (UniProt P31146)
inactive: ibrutinib 0.028 | [1] -0.031 | ralimetinib -0.015 | [2] -0.021 | [3] 0.055 | [4] 0.018 | [5] -0.107 | [6] 0.025 | [7] -0.036 | [8] 0.012

CNOT6L (UniProt Q96LI5)
inactive: ibrutinib 0.02 | [1] 0.015 | ralimetinib 0.037 | [2] -0.06 | [3] -0.05 | [4] 0.064 | [5] -0.07 | [6] 0.008 | [7] -0.041 | [8] 0.016

DENND1B (UniProt Q6P3S1)
Chain of UniProt Q6P3S1 (Q6P3S1 whole entry, looked up): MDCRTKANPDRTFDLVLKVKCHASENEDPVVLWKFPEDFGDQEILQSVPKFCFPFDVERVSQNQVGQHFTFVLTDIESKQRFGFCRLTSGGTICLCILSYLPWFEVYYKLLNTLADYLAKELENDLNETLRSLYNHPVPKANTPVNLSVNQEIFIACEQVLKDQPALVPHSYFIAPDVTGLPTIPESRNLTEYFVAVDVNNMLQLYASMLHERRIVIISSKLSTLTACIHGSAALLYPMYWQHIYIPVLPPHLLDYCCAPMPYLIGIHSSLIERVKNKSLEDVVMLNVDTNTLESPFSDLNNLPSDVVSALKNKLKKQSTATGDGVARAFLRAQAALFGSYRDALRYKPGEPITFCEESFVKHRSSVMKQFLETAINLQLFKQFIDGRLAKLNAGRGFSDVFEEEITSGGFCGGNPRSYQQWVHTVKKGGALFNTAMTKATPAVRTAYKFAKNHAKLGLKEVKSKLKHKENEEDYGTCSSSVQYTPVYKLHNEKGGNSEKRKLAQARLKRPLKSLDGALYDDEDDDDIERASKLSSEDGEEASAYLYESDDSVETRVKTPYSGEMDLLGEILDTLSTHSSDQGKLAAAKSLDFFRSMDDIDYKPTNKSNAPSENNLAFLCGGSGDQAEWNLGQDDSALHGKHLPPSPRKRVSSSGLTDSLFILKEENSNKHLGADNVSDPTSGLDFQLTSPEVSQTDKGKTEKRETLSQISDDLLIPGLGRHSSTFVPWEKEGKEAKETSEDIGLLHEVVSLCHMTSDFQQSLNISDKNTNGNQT
inactive: ibrutinib 0.405 | [1] -0.034 | ralimetinib -0.039 | [2] -0.114 | [3] -0.087 | [4] 0.151 | [5] 0.174 | [6] 0.031 | [7] -0.003 | [8] 0.011

COG2 (UniProt Q14746)
inactive: ibrutinib -0.029 | [1] -0.023 | ralimetinib 0.017 | [2] -0.017 | [3] 0 | [4] 0.023 | [5] -0.035 | [6] -0.019 | [7] 0.062 | [8] -0.009

DLGAP5 (UniProt Q15398)
inactive: ibrutinib 0.004 | [1] 0.02 | ralimetinib -0.018 | [2] 0.005 | [3] -0.036 | [4] -0.009 | [5] -0.007 | [6] -0.012 | [7] 0.016 | [8] -0.003

CIC (UniProt I3L2J0)
inactive: ibrutinib 0.036 | [1] 0.044 | ralimetinib 0.055 | [2] -0.083 | [3] 0.013 | [4] 0.054 | [5] -0.044 | [6] 0.029 | [7] 0.02 | [8] 0.028

CMPK2 (UniProt Q5EBM0)
inactive: ibrutinib 0.012 | [1] 0.045 | ralimetinib -0.012 | [2] 0.012 | [3] 0.026 | [4] 0.014 | [5] 0.027 | [6] 0.009 | [7] -0.018 | [8] -0.01

DOK1 (UniProt Q99704)
inactive: ibrutinib 0.023 | [1] 0.01 | ralimetinib 0.017 | [2] 0.014 | [3] -0.029 | [4] 0.137 | [5] 0.018 | [6] 0.017 | [7] 0.014 | [8] -0.135

CNP (UniProt P09543)
Chain of UniProt P09543 (P09543 whole entry, looked up): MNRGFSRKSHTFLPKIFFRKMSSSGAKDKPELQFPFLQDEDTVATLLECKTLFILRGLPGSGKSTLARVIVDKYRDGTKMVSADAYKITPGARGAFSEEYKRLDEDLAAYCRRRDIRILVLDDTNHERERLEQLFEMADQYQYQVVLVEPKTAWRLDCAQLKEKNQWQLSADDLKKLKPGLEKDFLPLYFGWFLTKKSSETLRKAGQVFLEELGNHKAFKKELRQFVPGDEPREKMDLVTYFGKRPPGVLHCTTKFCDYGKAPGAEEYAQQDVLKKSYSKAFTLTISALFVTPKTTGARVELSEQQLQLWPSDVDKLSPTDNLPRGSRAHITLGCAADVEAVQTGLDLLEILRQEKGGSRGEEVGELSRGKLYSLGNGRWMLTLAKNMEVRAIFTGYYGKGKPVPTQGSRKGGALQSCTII
inactive: ibrutinib 0.024 | [1] 0.01 | ralimetinib 0.028 | [2] 0.019 | [3] 0.022 | [4] 0.042 | [5] 0.038 | [6] -0.018 | [7] -0.015 | [8] 0.01

CNDP2 (UniProt Q96KP4)
Chain of UniProt Q96KP4 (Q96KP4 whole entry, looked up): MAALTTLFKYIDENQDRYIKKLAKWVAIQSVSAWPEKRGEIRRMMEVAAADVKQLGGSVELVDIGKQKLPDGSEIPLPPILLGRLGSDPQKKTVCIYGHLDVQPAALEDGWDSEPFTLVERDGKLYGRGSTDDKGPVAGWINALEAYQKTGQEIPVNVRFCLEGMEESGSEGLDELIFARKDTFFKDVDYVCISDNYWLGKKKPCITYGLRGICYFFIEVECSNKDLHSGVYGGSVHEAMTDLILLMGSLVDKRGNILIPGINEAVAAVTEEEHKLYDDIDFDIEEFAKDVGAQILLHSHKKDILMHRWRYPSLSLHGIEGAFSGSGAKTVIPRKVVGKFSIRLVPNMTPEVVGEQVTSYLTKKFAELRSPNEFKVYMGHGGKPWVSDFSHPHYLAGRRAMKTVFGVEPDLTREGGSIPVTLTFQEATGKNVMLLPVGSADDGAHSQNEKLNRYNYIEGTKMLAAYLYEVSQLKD
inactive: ibrutinib 0.013 | [1] -0.027 | ralimetinib 0.024 | [2] -0.049 | [3] -0.011 | [4] -0.005 | [5] -0.02 | [6] 0.023 | [7] 0 | [8] -0.035

CXXC1 isoform 2 (UniProt Q9P0U4)
inactive: ibrutinib -0.034 | [1] -0.078 | ralimetinib 0.013 | [2] -0.089 | [3] -0.005 | [4] -0.01 | [5] 0.082 | [6] 0.004 | [7] 0.061 | [8] -0.155

CNTN4 (UniProt Q8IWV2)
inactive: ibrutinib -0.043 | [1] -0.154 | ralimetinib -0.286 | [2] -0.341 | [3] 0.094 | [4] -0.077 | [6] 0.312 | [7] -0.039 | [8] -0.141

DIAPH1 (UniProt H9KV28)
inactive: ibrutinib -0.063 | [1] 0.024 | ralimetinib -0.022 | [2] -0.106 | [3] -0.083 | [4] 0.032 | [6] 0.004 | [7] 0.009 | [8] -0.03

CHMP4A (UniProt H0YIN6)
inactive: ibrutinib -0.077 | [1] -0.203 | ralimetinib -0.253 | [2] -0.354 | [5] -0.055 | [6] 0.33 | [7] 0.15 | [8] -0.159

DNAH5 (UniProt Q8TE73)
inactive: ibrutinib -0.064 | [1] -0.009 | ralimetinib -0.045 | [2] -0.138 | [3] 0.076 | [4] 0.062 | [5] 0.014 | [7] 0.019 | [8] 0.086

CLASP1 (UniProt Q7Z460)
inactive: [1] 0.013 | ralimetinib 0.02 | [2] 0.024 | [3] 0.01 | [4] 0.018 | [5] 0.004 | [6] 0.02 | [7] 0.036 | [8] 0.001

DHRS1 (UniProt Q96LJ7)
inactive: ibrutinib -0.057 | [1] -0.037 | ralimetinib 0.01 | [2] 0.089 | [3] 0.058 | [4] 0.024 | [5] -0.104 | [6] 0.001 | [7] -0.035 | [8] -0.001

DLGAP5 isoform 3 (UniProt Q15398)
inactive: ibrutinib -0.076 | [5] 0.233

CSNK1D (UniProt P48730)
inactive: ibrutinib -0.086 | ralimetinib -0.038 | [2] -0.112 | [4] 0.245 | [5] -0.151 | [6] -0.001 | [7] -0.143 | [8] 0.179
active: [1] 0.494

CSDE1 isoform 3 (UniProt O75534)
inactive: ibrutinib 0.051 | [1] -0.331 | ralimetinib 0.047 | [2] 0.019 | [4] -0.112 | [6] -0.009 | [7] -0.137 | [8] 0.031

DDX4 (UniProt Q9NQI0)
Chain of UniProt Q9NQI0 (Q9NQI0 whole entry, looked up): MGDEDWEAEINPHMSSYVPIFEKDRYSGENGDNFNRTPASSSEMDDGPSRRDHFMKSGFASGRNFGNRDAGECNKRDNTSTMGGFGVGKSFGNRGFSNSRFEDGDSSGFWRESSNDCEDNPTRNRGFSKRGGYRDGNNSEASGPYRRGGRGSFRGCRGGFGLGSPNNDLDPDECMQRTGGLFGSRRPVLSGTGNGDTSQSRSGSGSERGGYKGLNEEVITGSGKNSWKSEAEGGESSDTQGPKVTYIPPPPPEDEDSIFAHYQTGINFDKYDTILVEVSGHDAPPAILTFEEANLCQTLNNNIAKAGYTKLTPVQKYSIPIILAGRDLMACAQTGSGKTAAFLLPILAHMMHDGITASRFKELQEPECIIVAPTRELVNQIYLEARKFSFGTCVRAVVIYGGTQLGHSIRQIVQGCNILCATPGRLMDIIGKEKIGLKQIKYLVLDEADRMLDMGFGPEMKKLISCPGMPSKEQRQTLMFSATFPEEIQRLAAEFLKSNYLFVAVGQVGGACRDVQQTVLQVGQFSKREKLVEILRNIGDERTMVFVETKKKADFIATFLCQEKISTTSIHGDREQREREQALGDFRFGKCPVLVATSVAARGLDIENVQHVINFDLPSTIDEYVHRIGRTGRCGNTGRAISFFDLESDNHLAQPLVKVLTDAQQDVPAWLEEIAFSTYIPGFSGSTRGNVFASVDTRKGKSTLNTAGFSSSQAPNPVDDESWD
inactive: ibrutinib 0.019 | [1] -0.004 | ralimetinib 0.04 | [2] 0.087 | [3] -0.032 | [4] 0.008 | [5] 0.1 | [7] -0.051 | [8] -0.026

DLD (UniProt P09622)
inactive: ibrutinib 0.003 | [1] 0.003 | ralimetinib -0.006 | [2] -0.016 | [3] -0.013 | [4] -0.03 | [5] -0.006 | [6] 0.049 | [7] -0.007 | [8] 0.004

DPH5 isoform 5 (UniProt Q9H2P9)
inactive: ibrutinib 0.043 | [1] -0.027 | ralimetinib -0.031 | [2] 0 | [3] 0.298 | [4] -0.034 | [5] -0.111 | [6] -0.007 | [7] -0.037 | [8] 0.04

COG3 (UniProt Q96JB2)
Chain of UniProt Q96JB2 (Q96JB2 whole entry, looked up): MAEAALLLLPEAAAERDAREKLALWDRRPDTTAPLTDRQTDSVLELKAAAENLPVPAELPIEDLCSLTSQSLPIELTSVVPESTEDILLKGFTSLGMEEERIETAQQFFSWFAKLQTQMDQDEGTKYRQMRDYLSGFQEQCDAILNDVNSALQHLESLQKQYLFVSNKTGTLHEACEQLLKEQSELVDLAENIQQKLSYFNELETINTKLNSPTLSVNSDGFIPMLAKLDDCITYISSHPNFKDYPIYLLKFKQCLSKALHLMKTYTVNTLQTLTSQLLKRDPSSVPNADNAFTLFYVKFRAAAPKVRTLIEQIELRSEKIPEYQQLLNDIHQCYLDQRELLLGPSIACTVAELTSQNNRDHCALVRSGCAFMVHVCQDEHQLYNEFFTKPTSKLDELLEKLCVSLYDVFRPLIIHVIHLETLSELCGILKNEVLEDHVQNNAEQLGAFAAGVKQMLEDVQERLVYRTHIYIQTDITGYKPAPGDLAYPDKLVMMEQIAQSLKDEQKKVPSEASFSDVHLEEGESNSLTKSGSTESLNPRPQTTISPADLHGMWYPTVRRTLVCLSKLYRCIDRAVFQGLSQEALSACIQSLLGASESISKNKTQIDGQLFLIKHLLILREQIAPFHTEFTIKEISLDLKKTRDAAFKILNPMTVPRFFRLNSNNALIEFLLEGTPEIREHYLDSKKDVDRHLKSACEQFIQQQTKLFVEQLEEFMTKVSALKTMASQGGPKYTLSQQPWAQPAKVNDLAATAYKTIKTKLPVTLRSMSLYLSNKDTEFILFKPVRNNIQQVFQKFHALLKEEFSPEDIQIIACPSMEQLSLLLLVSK
inactive: ibrutinib 0.026 | [1] -0.008 | ralimetinib 0.052 | [2] -0.042 | [3] -0.04 | [4] 0.006 | [5] -0.019 | [6] 0.02 | [7] 0.044 | [8] 0.02
